# Laboratory results taken from PubChem BioAssay (EPA / NIEHS).
# Inconclusive results are not listed. Calls of active or inactive are those of the source. Rule for the calls, unless noted: active = hit-call score of the fitted dose curve at least 0.9, where 1 is the maximum; inactive = score below 0.9.
# How the values were obtained:
# [1] = ATG_NFI_CIS: Attagene CIS-FACTORIAL HepG2 Assay for human Nuclear Factor I (NFI) (AID 2282989); conditions: HepG2 cis-regulatory reporter, NFI response element transcription; actives raise or lower the signal
# Method in brief: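 Transfected HepG2 liver cells, exposed 24 h, supplied total RNA for oligo(dT) reverse transcription and reporter-specific PCR. Labelled, HpaI-cut fragments were sized by capillary electrophoresis; DMSO set the baseline for bidirectional fitting.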
# [2] = target: Myc proto-oncogene protein (Homo sapiens) (UniProt P01106); experiment: ATG_Myc_CIS: Attagene CIS-FACTORIAL HepG2 Assay for human Myelocytomatosis (Myc) Proto-Oncogene Transcription Factor (AID 2282990); conditions: HepG2, Attagene cis-reporter transcription factor activity; actives raise or lower the signal
# Chain of Myc proto-oncogene protein (Homo sapiens) (P01106 whole entry, looked up): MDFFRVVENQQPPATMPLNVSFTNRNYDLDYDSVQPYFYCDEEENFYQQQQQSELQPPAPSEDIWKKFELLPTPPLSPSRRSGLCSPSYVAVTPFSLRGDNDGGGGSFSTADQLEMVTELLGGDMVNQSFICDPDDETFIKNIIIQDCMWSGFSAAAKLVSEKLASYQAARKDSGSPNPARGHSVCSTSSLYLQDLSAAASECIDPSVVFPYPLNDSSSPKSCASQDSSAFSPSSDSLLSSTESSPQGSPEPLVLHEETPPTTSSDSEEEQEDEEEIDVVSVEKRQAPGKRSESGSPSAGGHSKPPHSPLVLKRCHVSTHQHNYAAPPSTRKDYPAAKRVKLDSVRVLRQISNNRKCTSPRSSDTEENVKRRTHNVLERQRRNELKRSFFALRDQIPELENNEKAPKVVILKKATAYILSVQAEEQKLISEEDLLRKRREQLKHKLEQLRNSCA
# Method in brief: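 HepG2, transient MRTU transfection (cis promoters, endogenous TFs); 24 h dosing; TriZol RNA → oligo(dT) RT → PCR → 6-FAM primer extension → HpaI cut → CE. Bidirectional fit vs DMSO.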
# [3] = ATG_NF_kB_CIS: Attagene CIS-FACTORIAL HepG2 Assay for human Nuclear Factor Kappa B (NF-kB) (AID 2282991); conditions: HepG2 Attagene cis-factorial NF-kB reporter mRNA; actives raise or lower the signal
# Method in brief: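 Fluorescence of labelled RT-PCR products separated by capillary electrophoresis gives reporter mRNA levels from transfected HepG2 cells exposed 24 h; values are fitted in both directions relative to DMSO.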
# [4] = ATG_NRF2_ARE_CIS: Attagene CIS-FACTORIAL HepG2 Assay for human Nuclear Factor Erythroid 2 Related Factor 2 (NFR2) response to Antioxidant Response Elements (ARE) (AID 2282992); conditions: HepG2 Attagene ARE/NRF2 reporter, transcription factor activity; actives raise or lower the signal
# Method in brief: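 Cis-factorial assay: transfected HepG2 reporter library, 24 h dosing, mRNA readout via RT-PCR/CE; DMSO-referenced bidirectional analysis.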
# [5] = ATG_Oct_MLP_CIS: Attagene CIS-FACTORIAL HepG2 Assay for human Octamer-Binding Transcription Factor (Oct) (AID 2282993); conditions: HepG2 Attagene cis-factorial Oct reporter, mRNA; actives raise or lower the signal
# Method in brief: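 Using HepG2 cells bearing transfected cis-reporter constructs, mRNA induction was read after 24 h by fluorescent RT-PCR and capillary electrophoresis, with DMSO defining baseline for gain- or loss-of-signal fits.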
# [6] = target: Cellular tumor antigen p53 (Homo sapiens) (UniProt P04637); experiment: ATG_p53_CIS: Attagene CIS-FACTORIAL HepG2 Assay for human p53 Transcription Factor (AID 2282994); conditions: HepG2 p53 cis-element reporter, Attagene mRNA; actives raise or lower the signal
# Chain of Cellular tumor antigen p53 (Homo sapiens) (P04637 whole entry, looked up): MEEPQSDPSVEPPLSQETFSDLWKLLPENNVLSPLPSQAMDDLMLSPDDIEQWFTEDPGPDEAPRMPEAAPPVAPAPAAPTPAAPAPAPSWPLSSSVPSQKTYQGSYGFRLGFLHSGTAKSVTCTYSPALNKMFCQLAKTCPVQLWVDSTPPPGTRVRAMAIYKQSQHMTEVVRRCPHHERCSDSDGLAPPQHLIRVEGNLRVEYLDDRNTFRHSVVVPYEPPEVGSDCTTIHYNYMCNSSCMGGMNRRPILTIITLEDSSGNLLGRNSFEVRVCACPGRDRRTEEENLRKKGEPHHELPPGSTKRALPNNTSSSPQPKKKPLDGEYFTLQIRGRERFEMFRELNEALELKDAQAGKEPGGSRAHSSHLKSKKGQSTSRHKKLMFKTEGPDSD
# Method in brief: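 Using HepG2 hepatoma cells carrying cis-acting multiplexed reporters, mRNA induction is detected after a 24 h exposure. Gain- and loss-of-signal responses are fitted relative to DMSO-treated cells.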
# [7] = BSK_3C_TissueFactor: BioMAP Diversity Plus: 3C Assay for Tissue Factor Biomarker Activity (AID 2282997); conditions: BioMAP 3C HUVEC, tissue factor biomarker readout; actives raise or lower the signal
# Method in brief: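 Primary human umbilical vein endothelial cells in the 3C system were exposed to test chemical for 24 h, then Tissue Factor measured by ELISA. Activity was fitted bidirectionally against DMSO as negative control and baseline.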
# [8] = BSK_3C_uPAR: BioMAP Diversity Plus: 3C Assay for Urokinase-type plasminogen activator receptor (uPAR) Biomarker Activity (AID 2282998); conditions: BioMAP 3C HUVEC, uPAR biomarker ELISA; actives raise or lower the signal
# Method in brief: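 In this endothelial cell-based assay, human umbilical vein primary cells were treated with chemicals and harvested at 24 h. uPAR was quantified using ELISA, with gains or losses fitted relative to DMSO controls.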
# [9] = BSK_3C_VCAM1: BioMAP Diversity Plus: 3C Assay for Vascular cell adhesion molecule 1 (VCAM1) Biomarker Activity (AID 2282999); conditions: BioMAP 3C HUVEC, VCAM1 ELISA, cytokine-stimulated; actives raise or lower the signal
# Method in brief: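 Endothelial cells from human umbilical vein are treated with test chemical. At 24 h, VCAM-1 is measured by ELISA, and responses in either direction are fitted relative to DMSO.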
# [10] = BSK_4H_Eotaxin3: BioMAP Diversity Plus: 4H Assay for Eotaxin 3 Biomarker Activity (AID 2283000); conditions: primary human endothelial cells (HUVEC); actives raise or lower the signal;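 note: CCL26 protein level quantified by ELISA in parallel with SRB cytotoxicity check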
# Method in brief: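 HUVEC, 24 h post-dose, ELISA for Eotaxin-3/CCL26. Gain or loss of signal fitted bidirectionally vs DMSO baseline.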
# [11] = target: human Peroxisome Proliferator-activated Receptor alpha (PPARa), PPARA (gene 5465) (UniProt Q07869); experiment: ATG_PPARa_TRANS: Attagene TRANS-FACTORIAL HepG2 Assay for human Peroxisome Proliferator-activated Receptor alpha (PPARa) (AID 2283001; active = hit-call score of the fitted dose curve at least 0.9, where 1 is the maximum;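 for AC50: potency for gain of reporter signal over DMSO so agonist or activator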)
# Chain of human Peroxisome Proliferator-activated Receptor alpha (PPARa), PPARA (gene 5465) (Q07869 whole entry, looked up, the tested form may be a part): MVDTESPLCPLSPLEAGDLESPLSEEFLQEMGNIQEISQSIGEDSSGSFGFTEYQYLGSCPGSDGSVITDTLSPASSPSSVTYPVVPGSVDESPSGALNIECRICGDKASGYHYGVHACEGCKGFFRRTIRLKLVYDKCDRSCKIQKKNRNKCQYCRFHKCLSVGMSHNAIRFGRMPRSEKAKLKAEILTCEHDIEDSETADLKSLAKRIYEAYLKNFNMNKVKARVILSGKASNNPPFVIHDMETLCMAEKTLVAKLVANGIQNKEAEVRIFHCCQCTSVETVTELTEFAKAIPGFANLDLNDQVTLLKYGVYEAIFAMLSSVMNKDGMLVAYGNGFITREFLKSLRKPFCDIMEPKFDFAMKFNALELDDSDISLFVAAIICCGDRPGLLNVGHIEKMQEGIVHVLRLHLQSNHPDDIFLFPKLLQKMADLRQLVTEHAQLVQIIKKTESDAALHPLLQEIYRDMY
# Method in brief: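 Reporter transcripts from GAL4-UAS units in transfected HepG2 were quantified 24 h after dosing. Detection used reverse transcription, PCR, fluorescent primer extension and capillary electrophoresis, with DMSO as baseline.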
# [12] = target: human Peroxisome Proliferator-activated Receptor delta (PPARd), PPARD (gene 5467) (UniProt Q03181); experiment: ATG_PPARd_TRANS: Attagene TRANS-FACTORIAL HepG2 Assay for human Peroxisome Proliferator-activated Receptor delta (PPARd) (AID 2283002; active = hit-call score of the fitted dose curve at least 0.9, where 1 is the maximum)
# Chain of human Peroxisome Proliferator-activated Receptor delta (PPARd), PPARD (gene 5467) (Q03181 whole entry, looked up, the tested form may be a part): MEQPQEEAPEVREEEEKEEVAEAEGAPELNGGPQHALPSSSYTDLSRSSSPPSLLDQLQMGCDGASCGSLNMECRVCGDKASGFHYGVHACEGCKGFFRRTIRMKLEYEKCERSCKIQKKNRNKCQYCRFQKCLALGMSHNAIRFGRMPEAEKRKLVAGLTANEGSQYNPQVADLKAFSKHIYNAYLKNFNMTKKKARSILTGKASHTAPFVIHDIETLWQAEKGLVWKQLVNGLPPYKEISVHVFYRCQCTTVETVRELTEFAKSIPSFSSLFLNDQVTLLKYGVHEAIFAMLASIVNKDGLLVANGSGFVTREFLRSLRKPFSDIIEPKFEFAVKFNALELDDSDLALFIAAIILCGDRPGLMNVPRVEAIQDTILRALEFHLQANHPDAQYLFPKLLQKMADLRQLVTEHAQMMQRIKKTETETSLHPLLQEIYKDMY
# Method in brief: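 Transient HepG2 transfection (multiple GAL4-UAS RTUs, chimeric receptor-Gal4); 24 h dosing; total RNA → oligo(dT) RT → PCR → 6-FAM primer extension → HpaI cut → CE. Positive direction vs DMSO.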
# [13] = read-out: Intercellular Adhesion Molecule 1 (ICAM1), ICAM1 (gene 3383); experiment: BSK_3C_ICAM1: BioMAP Diversity Plus: 3C Assay for Intercellular Adhesion Molecule 1 (ICAM1) Biomarker Activity (AID 2283003); conditions: primary human endothelial cells (HUVEC); actives raise or lower the signal
# Method in brief: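 Human vascular endothelial primary cells, 3C conditions, 24 h treatment. ICAM-1 by ELISA.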
# [14] = BSK_3C_Proliferation: Cell Proliferation Assessment in the BioMAP Diversity Plus: 3C Assay (AID 2283006); conditions: primary human endothelial cells (HUVEC);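 note: potency may reflect either rise or fall in cell number versus DMSO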
# Method in brief: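 Proliferation of human vascular endothelial primary cells after 48 h dosing, quantified as SRB-stained protein at 560 nm relative to DMSO.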
# [15] = target: Peroxisome proliferator-activated receptor gamma (Homo sapiens) (UniProt P37231); experiment: ATG_PPARg_TRANS: Attagene TRANS-FACTORIAL HepG2 Assay for human Peroxisome Proliferator-activated Receptor-gamma (PPARg) (AID 2283007; active = hit-call score of the fitted dose curve at least 0.9, where 1 is the maximum)
# Chain of Peroxisome proliferator-activated receptor gamma (Homo sapiens) (P37231 whole entry, looked up): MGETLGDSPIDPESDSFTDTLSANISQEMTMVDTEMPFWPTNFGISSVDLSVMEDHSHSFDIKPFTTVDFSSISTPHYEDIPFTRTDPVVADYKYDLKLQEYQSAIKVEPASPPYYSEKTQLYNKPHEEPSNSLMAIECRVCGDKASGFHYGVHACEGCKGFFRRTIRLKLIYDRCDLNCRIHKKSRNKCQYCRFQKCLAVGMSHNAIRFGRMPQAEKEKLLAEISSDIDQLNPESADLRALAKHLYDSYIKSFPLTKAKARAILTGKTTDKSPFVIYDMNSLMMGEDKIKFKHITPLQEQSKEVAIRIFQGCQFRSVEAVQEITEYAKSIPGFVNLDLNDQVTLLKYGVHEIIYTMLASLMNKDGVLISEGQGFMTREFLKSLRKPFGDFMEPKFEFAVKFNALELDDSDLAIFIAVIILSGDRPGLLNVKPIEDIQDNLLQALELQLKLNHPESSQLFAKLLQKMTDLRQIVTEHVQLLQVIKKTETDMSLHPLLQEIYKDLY
# Method in brief: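 Twenty-four hours after chemical dosing of transiently transfected HepG2 cells, isolated RNA was converted to cDNA, reporter sequences amplified and 6-FAM-labelled, then HpaI-digested and analysed by capillary electrophoresis. Signal increase against DMSO was fitted.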
# [16] = target: Nuclear receptor subfamily 1 group I member 2 (Homo sapiens) (UniProt O75469); experiment: ATG_PXR_TRANS: Attagene TRANS-FACTORIAL HepG2 Assay for human Pregnane X Receptor (PXR) (AID 2283008; active = hit-call score of the fitted dose curve at least 0.9, where 1 is the maximum)
# Chain of Nuclear receptor subfamily 1 group I member 2 (Homo sapiens) (O75469 whole entry, looked up, the tested form may be a part): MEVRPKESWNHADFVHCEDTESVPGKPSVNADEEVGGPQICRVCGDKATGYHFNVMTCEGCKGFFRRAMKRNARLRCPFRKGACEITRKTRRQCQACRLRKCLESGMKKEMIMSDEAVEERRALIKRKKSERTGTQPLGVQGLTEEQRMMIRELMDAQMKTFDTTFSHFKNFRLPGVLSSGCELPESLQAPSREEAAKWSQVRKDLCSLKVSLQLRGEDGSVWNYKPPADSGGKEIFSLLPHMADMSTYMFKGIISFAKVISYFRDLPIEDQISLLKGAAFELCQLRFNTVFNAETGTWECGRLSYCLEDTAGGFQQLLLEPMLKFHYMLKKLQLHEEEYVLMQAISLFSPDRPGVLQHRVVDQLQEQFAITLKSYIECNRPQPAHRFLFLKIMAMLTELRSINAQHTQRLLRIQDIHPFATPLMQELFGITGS
# Method in brief: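 Fluorescence intensity of FAM-labelled, HpaI-digested reporter amplicons, separated by capillary electrophoresis, quantifies induction. HepG2 cells with PXR-Gal4 trans-reporter system were exposed 24 h; DMSO defines baseline.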
# [17] = target: human RAR-related Orphan Receptor beta (RORb), RORB (gene 6096) (UniProt Q92753); experiment: ATG_RORb_TRANS: Attagene TRANS-FACTORIAL HepG2 Assay for human RAR-related Orphan Receptor beta (RORb) (AID 2283010; active = hit-call score of the fitted dose curve at least 0.9, where 1 is the maximum)
# Chain of human RAR-related Orphan Receptor beta (RORb), RORB (gene 6096) (Q92753 whole entry, looked up, the tested form may be a part): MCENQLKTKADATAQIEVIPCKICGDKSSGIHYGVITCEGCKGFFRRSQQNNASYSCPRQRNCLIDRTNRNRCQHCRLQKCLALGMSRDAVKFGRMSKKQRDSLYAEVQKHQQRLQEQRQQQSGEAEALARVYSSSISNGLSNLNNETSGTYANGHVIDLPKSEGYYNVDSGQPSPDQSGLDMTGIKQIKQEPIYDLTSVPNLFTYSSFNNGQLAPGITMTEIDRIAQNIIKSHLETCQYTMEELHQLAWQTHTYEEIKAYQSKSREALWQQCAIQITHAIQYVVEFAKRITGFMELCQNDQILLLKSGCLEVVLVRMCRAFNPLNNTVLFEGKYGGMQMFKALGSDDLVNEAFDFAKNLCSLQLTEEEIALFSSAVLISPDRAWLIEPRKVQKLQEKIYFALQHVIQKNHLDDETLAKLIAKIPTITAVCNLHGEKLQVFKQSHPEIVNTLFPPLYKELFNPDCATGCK
# Method in brief: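 In this TRANS-format test, human HepG2 cells express chimeric NR-Gal4 fusion proteins driving GAL4-UAS reporters. After 24 h dosing, reporter transcripts are measured by fluorescent RT-PCR/capillary electrophoresis, with DMSO as negative control.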
# [18] = target: human Retinoic Acid Receptor beta (RARb), RARB (gene 5915) (UniProt P10826); experiment: ATG_RARb_TRANS: Attagene TRANS-FACTORIAL HepG2 Assay for human Retinoic Acid Receptor beta (AID 2283004; active = hit-call score of the fitted dose curve at least 0.9, where 1 is the maximum)
# Chain of human Retinoic Acid Receptor beta (RARb), RARB (gene 5915) (P10826 whole entry, looked up, the tested form may be a part): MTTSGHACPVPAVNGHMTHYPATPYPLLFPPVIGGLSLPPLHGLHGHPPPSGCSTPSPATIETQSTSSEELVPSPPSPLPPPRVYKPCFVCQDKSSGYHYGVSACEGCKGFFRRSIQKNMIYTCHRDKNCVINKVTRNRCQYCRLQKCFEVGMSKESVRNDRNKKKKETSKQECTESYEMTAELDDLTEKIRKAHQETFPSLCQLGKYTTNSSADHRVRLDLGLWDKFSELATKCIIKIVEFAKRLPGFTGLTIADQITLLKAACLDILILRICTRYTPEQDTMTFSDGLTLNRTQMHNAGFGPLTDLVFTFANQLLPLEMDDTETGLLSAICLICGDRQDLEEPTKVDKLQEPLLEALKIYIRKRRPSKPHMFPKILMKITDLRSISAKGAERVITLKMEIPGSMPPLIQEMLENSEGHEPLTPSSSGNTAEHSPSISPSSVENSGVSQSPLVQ
# Method in brief: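 HepG2 cells transiently transfected with multiplexed GAL4-UAS reporter units expressing chimeric NR–Gal4 fusions; 24 h compound exposure. Reporter mRNA quantified by RT-PCR, 6-FAM labelling, HpaI digestion and capillary electrophoresis; gain-of-signal fitted against DMSO baseline.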
# [19] = target: Retinoic acid receptor alpha (Homo sapiens) (UniProt P10276); experiment: ATG_RARa_TRANS: Attagene TRANS-FACTORIAL HepG2 Assay for human Retinoic Acid Receptor alpha (RARa) (AID 2283005; active = hit-call score of the fitted dose curve at least 0.9, where 1 is the maximum)
# Chain of Retinoic acid receptor alpha (Homo sapiens) (P10276 whole entry, looked up, the tested form may be a part): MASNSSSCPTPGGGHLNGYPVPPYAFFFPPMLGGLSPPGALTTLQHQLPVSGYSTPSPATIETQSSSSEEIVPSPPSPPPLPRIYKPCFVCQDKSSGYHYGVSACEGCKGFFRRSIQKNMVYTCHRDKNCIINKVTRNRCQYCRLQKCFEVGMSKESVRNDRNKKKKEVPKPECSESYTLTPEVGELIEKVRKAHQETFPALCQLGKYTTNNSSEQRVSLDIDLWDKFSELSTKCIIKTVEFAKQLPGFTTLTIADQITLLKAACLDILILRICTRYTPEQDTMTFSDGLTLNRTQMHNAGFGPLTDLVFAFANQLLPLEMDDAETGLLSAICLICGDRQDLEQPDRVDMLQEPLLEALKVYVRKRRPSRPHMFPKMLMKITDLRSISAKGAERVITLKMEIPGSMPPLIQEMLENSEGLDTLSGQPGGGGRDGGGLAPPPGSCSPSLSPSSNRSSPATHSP
# Method in brief: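 Reporter transcripts, measured by RT-PCR with fluorescent labeling and capillary electrophoresis after 24 h dosing, reflect activity of an exogenous human RARa–GAL4 fusion in transiently transfected HepG2. Fitted for increase relative to DMSO.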
# [20] = target: human Retinoic Acid Receptor gamma (RARg), RARG (gene 5916) (UniProt P13631); experiment: ATG_RARg_TRANS: Attagene TRANS-FACTORIAL HepG2 Assay for human Retinoic Acid Receptor gamma (RARg) (AID 2283009; active = hit-call score of the fitted dose curve at least 0.9, where 1 is the maximum)
# Chain of human Retinoic Acid Receptor gamma (RARg), RARG (gene 5916) (P13631 whole entry, looked up, the tested form may be a part): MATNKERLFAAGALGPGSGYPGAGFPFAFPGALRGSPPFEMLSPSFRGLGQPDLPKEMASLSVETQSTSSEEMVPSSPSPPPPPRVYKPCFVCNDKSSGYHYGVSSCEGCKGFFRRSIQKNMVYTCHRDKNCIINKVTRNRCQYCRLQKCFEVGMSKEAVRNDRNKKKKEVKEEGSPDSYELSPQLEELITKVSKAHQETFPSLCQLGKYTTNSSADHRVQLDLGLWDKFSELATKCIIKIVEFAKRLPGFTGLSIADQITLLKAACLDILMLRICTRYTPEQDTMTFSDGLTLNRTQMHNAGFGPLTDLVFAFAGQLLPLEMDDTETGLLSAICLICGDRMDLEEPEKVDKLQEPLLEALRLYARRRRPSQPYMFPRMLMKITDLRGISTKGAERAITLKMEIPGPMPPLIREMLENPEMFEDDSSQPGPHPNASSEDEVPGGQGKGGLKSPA
# Method in brief: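 HepG2, RARg-GAL4 TRANS system, 24 h exposure; reporter mRNA by RT-PCR + CE fluorescence; increase over DMSO.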
compound,measurement,setting,value
C#C[C@]1(O)CC[C@H]2[C@@H]3CCC4=Cc5oncc5C[C@]4(C)[C@H]3CC[C@@]21C,AC50,[1],57.1 µM (active)
same,outcome,[2],inactive
same,outcome,[3],inactive
same,outcome,[4],inactive
same,AC50,[5],29 µM (active)
same,AC50,[6],24.7 µM (active)
same,outcome,[7],inactive
same,AC50,[8],6.51 µM (active)
same,outcome,[9],inactive
same,outcome,[10],inactive
same,AC50,[11],176 µM (active)
same,outcome,[12],inactive
same,outcome,[13],inactive
same,AC50,[14],20 µM (active)
same,outcome,[15],inactive
same,AC50,[16],5.38 µM (active)
same,outcome,[17],inactive
CC1(C)CCC(C)(C)c2cc(C(=O)Nc3ccc(C(=O)O)cc3)ccc21,outcome,[1],inactive
same,outcome,[2],inactive
same,outcome,[3],inactive
same,outcome,[4],inactive
same,AC50,[5],100 µM (active)
same,AC50,[6],55.1 µM (active)
same,outcome,[11],inactive
same,outcome,[12],inactive
same,outcome,[18],inactive
same,AC50,[15],100 µM (active)
O=C1CCCCCCCCCCOCCCCO1,outcome,[1],inactive
same,outcome,[2],inactive
same,outcome,[3],inactive
same,AC50,[4],167 µM (active)
same,outcome,[5],inactive
same,outcome,[6],inactive
same,AC50,[11],40 µM (active)
same,outcome,[12],inactive
same,outcome,[19],inactive
same,AC50,[15],59.3 µM (active)
same,outcome,[16],inactive
same,outcome,[20],inactive
same,outcome,[17],inactive
CCCCCCCCCCCCCCCC(=O)OC[C@H](O)[C@H]1OC(=O)C(O)=C1O,outcome,[1],inactive
same,outcome,[2],inactive
same,outcome,[3],inactive
same,AC50,[4],66.8 µM (active)
same,outcome,[5],inactive
same,outcome,[6],inactive
same,outcome,[11],inactive
same,outcome,[12],inactive
same,outcome,[15],inactive
Clc1cccc(Cl)n1,outcome,[1],inactive
same,outcome,[2],inactive
same,outcome,[3],inactive
same,outcome,[4],inactive
same,outcome,[5],inactive
same,outcome,[6],inactive
same,outcome,[11],inactive
same,outcome,[12],inactive
same,outcome,[15],inactive
same,outcome,[16],inactive
